The record followed here is PubChem BioAssay (Tox21).

Test [1] can be described thus: A CellTox Green Cytotoxicity Assay to monitor cytotoxicity in HEK293 cells - 32 hour (AID 1224881). Further: nearly all actives have a fitted effect of over 40% in size. Further: potency means the concentration at half of the fitted maximal effect. The gist of the method:
(§1)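 Homogeneous no-lysis format: HEK293 cell suspension mixed with CellTox Green reagent, seeded, incubated 5 h at 37 C/5% CO2, then dosed by pintool with compound in DMSO.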

Test [2] in a line: A CellTox Green Cytotoxicity Assay to monitor cytotoxicity in HepG2 cells - 0 hour (AID 1224882). Further: nearly all actives have a fitted effect of over 35% in size. Summed up: (§2)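 Fluorescent DNA-binding dye, 600 HepG2 cells/well, 5 h preincubation then compound in DMSO; same plates read at 0–40 h, 37 C.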
Test [3] is described as follows: A CellTox Green Cytotoxicity Assay to monitor cytotoxicity in HepG2 cells - 32 hour (AID 1224883). Further: nearly all actives have a fitted effect of over 50% in size. Further: potency means the concentration at half of the fitted maximal effect. Summed up: as §2
The nature of test [4]: A CellTox Green Cytotoxicity Assay to monitor cytotoxicity in HEK293 cells - 8 hour (AID 1224884). Further: nearly all actives have a fitted effect of over 35% in size. The gist of the method:
as §1

Test [5] in a line: qHTS RealTime-Glo MT Cell Viability Assay in HepG2 cells - 16 hour (AID 1224885). Further: nearly all actives have a fitted effect of over 50% in size. Further: potency means the concentration at half of the fitted maximal effect. The gist of the method:
(§3)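 Compound treatment began 5 h after plating HepG2 cells (600/well) with NanoLuc luciferase and prosubstrate. Plates stayed at 37 C for 40 h; luminescence was captured at six time points, 0 h through 40 h.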
For orientation: qHTS replaces the single test concentration by a dilution series.

Test [6] in a line: qHTS RealTime-Glo MT Cell Viability Assay in HEK293 cells - 24 hour (AID 1224886). Further: nearly all actives have a fitted effect of over 50% in size. Further: potency means the concentration at half of the fitted maximal effect. The gist of the method:
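Quantitative high-throughput screen of the Tox21 10K library in HEK293: cells and RealTime-Glo reagents plated together, compound added at 5 h, luminescence monitored through 40 h at 37 C.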

Test [7] in a line: qHTS RealTime-Glo MT Cell Viability Assay in HEK293 cells - 8 hour (AID 1224887). Further: nearly all actives have a fitted effect of over 50% in size. Further: potency means the concentration at half of the fitted maximal effect. The gist of the method:
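Measured as luminescence from the same continuously cultured HEK293 wells at successive time points (0, 8, 16, 24, 32, 40 h) after compound addition. Reagent present from seeding; dosing at 5 h; incubation 37 C.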

Test [8] in a line: A CellTox Green Cytotoxicity Assay to monitor cytotoxicity in HEK293 cells - 16 hour (AID 1224888). Further: nearly all actives have a fitted effect of over 35% in size. Summed up:
as §1

Test [9] can be described thus: qHTS RealTime-Glo MT Cell Viability Assay in HepG2 cells - 0 hour (AID 1224889). Further: nearly all actives have a fitted effect of over 50% in size. The gist of the method:
as §3

The nature of test [10]: A CellTox Green Cytotoxicity Assay to monitor cytotoxicity in HepG2 cells - 8 hour (AID 1224890). Further: nearly all actives have a fitted effect of over 45% in size. Further: potency means the concentration at half of the fitted maximal effect. Summed up: as §2
Test [11] can be described thus: qHTS assay to identify small molecule antagonists of the androgen receptor (AR) signaling pathway using the MDA cell line in the presence of 0.5 nM R1881 - cell viability counter screen (AID 1259242). Further: nearly all actives have a fitted effect of over 45% in size. Summed up:
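Human breast carcinoma MDA-kb2 cells, cultured without CO2, receive compounds alongside 0.5 nM (final) R1881 agonist. After 16 hr at 37C, viability is taken as live-cell protease signal.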

The target of test [12] is Estrogen receptor (Homo sapiens) (UniProt P03372). In words: qHTS assay to identify small molecule antagonists of the estrogen receptor alpha (ER-alpha) signaling pathway using the BG1 cell line in the presence of 0.1 nM 17-beta-estradiol (AID 1259244). Further: nearly all actives have a fitted effect of over 50% in size. Summed up: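 Seeding of stripped-serum-adapted VM7Luc4E2 cells, 24 h attachment, compound transfer, then 0.1 nM final 17beta-estradiol; after 22 h incubation, ONE-Glo reagent and luminescence reading.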
Sequence of Estrogen receptor (Homo sapiens) (P03372 whole entry, looked up): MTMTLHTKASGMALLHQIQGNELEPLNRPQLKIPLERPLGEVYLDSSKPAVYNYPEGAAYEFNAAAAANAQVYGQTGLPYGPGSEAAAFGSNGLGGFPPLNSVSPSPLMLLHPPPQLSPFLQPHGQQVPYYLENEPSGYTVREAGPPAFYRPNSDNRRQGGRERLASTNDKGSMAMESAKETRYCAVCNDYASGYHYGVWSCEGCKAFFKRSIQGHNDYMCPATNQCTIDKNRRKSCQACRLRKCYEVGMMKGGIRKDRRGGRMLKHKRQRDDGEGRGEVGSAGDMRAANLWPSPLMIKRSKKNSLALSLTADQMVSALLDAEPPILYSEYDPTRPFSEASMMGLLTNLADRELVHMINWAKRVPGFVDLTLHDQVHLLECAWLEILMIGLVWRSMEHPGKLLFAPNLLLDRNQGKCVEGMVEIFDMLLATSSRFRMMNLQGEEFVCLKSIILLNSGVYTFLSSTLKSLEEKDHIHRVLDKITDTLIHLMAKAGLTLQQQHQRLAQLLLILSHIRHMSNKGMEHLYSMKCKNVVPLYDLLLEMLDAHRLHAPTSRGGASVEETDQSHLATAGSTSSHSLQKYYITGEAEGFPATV

The nature of test [13]: qHTS assay to identify small molecule phospholipidosis (PLD) inducers (AID 1259344; active means well fitted curve in the direction sought with a large enough effect; an effect the other way counts as inactive or inconclusive). Summed up:
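Cells (HepG2, 900 per well) attach for 4 h, receive LipidTOX Red and compound together, incubate 24 h at 37 C, are fixed 30 min with paraformaldehyde/Hoechst, then imaged at one site per well.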

A short description of test [14]: qHTS assay to identify small molecule HDAC inhibitors (AID 1259364). Further: potency means the concentration at half of the fitted maximal effect.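 Further: wild-type HCT-116 cells with endogenous class I/II HDAC activity; nearly all actives have a fitted effect of over 45% in size.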 Summed up: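 After a 2 hr compound incubation (37C, 5% CO2), HCT-116 cells seeded at 1,500/well the day before received HDAC-Glo reagent; signal read as luminescence after 30 min at room temperature.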
The nature of test [15]: qHTS assay to identify small molecule HDAC inhibitors - cell viability counter screen (AID 1259365). The gist of the method: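 To flag cytotoxic hits, 1,500 wild-type HCT-116 cells per well, plated the day before, receive test compounds for 2hr at 37 C before CellTiter-Glo reagent and a luminescence read.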
The nature of test [16]: qHTS assay to identify small molecule agonists of the sonic hedgehog signaling (Shh) pathway - cell viability counter screen (AID 1259366). Further: nearly all actives have a fitted effect of over 50% in size. Further: potency means the concentration at half of the fitted maximal effect. Summed up: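 Fluorescence from CellTiter-Fluor reports live cells in this counter screen. NIH/3T3-derived Gli1-Luc reporter cells receive test compounds for 24hr at 37C; reagent goes in at 23hr.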
Test [17] can be described thus: qHTS assay to identify small molecule antagonists of the sonic hedgehog signaling (Shh) pathway - cell viability counter screen (AID 1259367). Further: nearly all actives have a fitted effect of over 55% in size. Summed up:
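Cytotoxicity was assessed in parallel with Shh reporter activity by measuring live-cell protease fluorescence (CellTiter-Fluor) in NIH/3T3 cells stably carrying Gli1-Luc, treated with compound under conditioned medium stimulation for 23 hr plus 1 hr reagent incubation.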

Test [18] is described as follows: qHTS assay to identify small molecule agonists of the sonic hedgehog signaling (Shh) pathway (AID 1259368; calls by dose curve;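 further: NIH/3T3-derived 3T3Gli1-Luc cells carrying a stable Gli1-driven firefly luciferase reporter; series mostly up to about 92 µM; nearly all actives have a fitted effect of over 15% in size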). The gist of the method:
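Stable NIH/3T3 Gli1-Luc reporter clone; 24 hr cpd exposure after a 4 hr settling period; luminescence endpoint.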

Test [19] can be described thus: qHTS assay to identify small molecule antagonists of the estrogen receptor alpha (ER-alpha) signaling pathway using the BG1 cell line in the presence of 0.1 nM 17-beta-estradiol - cell viability counter screen (AID 1259241). Further: nearly all actives have a fitted effect of over 40% in size. Summed up: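 CellTiter-Fluor read (30 min, 37C) on ER-alpha/ERE-luc VM7Luc4E2 cells; 22 hr compound treatment; agonist 0.1 nM E2 final; same-well multiplex.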

Test [20] deals with Androgen receptor (Homo sapiens) (UniProt P10275). In words: qHTS assay to identify small molecule antagonists of the androgen receptor (AR) signaling pathway using the MDA cell line in the presence of 0.5 nM R1881 (AID 1259243). Further: nearly all actives have a fitted effect of over 50% in size. The gist of the method:
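Cells: MDA-kb2 (MMTV-luc). Stimulus: 0.5 nM R1881. Time: 16 hr, 37C, no CO2. Detection: ONE-Glo luminescence after 30 min at RT.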

Values joined by “and” are separate entries in the source; they are usually repeats but may differ in a detail not shown here. Identical values can stand only once. Records with an inconclusive call do not appear. More than one record can exist for a structure, and the calls need not agree. Active and inactive are the calls of the source. Unless noted, the call rests on the fitted dose curve; in most records, active means well fitted curve in the direction sought with a large enough effect in the repeat runs; inconclusive means weak or mixed curves; inactive means no such curve, though single readings can be large; an effect the other way counts as inactive or inconclusive.

Sequence of Androgen receptor (Homo sapiens) (P10275 whole entry, looked up): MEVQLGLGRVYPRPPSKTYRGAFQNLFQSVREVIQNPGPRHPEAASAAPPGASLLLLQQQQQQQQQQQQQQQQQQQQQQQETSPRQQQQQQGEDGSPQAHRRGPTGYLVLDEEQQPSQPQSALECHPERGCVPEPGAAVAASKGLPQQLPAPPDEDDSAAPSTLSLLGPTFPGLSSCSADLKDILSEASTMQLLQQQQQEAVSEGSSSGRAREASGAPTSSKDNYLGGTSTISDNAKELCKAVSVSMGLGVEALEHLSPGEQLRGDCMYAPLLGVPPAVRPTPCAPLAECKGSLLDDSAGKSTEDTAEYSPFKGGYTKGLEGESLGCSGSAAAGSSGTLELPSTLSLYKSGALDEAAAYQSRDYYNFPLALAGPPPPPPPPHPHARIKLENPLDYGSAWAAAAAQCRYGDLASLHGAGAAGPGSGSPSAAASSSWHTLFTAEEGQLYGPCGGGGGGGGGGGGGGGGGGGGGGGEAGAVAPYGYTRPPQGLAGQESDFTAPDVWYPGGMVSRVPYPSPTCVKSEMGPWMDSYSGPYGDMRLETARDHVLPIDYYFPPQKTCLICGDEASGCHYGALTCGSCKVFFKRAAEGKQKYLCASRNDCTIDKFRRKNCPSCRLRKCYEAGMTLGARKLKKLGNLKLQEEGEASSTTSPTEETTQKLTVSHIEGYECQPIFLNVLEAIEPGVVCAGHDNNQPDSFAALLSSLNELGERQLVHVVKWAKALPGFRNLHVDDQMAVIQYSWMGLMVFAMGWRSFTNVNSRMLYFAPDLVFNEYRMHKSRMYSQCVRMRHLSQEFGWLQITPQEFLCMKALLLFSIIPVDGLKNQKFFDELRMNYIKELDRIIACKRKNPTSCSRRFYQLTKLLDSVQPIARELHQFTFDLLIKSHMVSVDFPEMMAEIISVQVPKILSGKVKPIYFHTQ

With `CCCCCCCC/C=C\CCCCCCCC(=O)O`, the Potency entry in [1], in test [2], in [3], in [4], in [5] and in test [6] was “inactive” throughout. The Potency result in [7], in test [8], in test [9], in [10], in test [11] and in test [12] was “inactive” in each case. Besides, the Potency result in test [13], in test [14], in [16], in test [17] and in test [18] was “inactive” throughout. Moreover, the call in test [15] was inactive.

Regarding `CCCCCC1C(=O)CCC1CC(=O)OC` (stereo not drawn), the Potency result in test [1], in test [2], in test [3], in test [4], in test [5] and in test [6] was “inactive” in each case. Moreover, the Potency entry in test [7], in test [8], in [9], in test [10], in test [19] and in [11] was “inactive” in each case. Moreover, the Potency result in [12], in test [14], in test [16], in [17] and in [18] was “inactive” each time. The result in test [15] was inactive.

As for `CCC(Cc1c(I)cc(I)c(N)c1I)C(=O)O` (stereo not drawn), the Potency result in [1], in test [2], in test [3], in test [4], in test [5] and in [6] was “inactive” throughout. The Potency entry in test [7], in test [8], in test [9], in [10], in [19] and in [11] was “inactive” throughout. The Potency result in test [12], in test [13], in test [14], in test [16], in [17] and in test [18] was “inactive” each time. The compound was classed as inactive in [15].

In the case of `O=C(CCCN1CCC(O)(c2ccc(Cl)cc2)CC1)c1ccc(F)cc1`, the Potency in [1] is 49 µM (active) and inactive; in [3], 21.9 µM (active); in test [5], 49 µM (active) and inactive; in test [6], 13.8 µM (active) and 8.49 µM (active); in [7], 13.8 µM (active) and 9.52 µM (active); in test [10] it was 49 µM (active) and inactive. Besides, in test [16], the Potency was 68.6 µM (active) and inactive. In addition, the Potency entry in [2], in [4], in test [9], in test [19], in test [11] and in test [14] was “inactive” each time. The Potency result in test [17] and in test [18] was “inactive” throughout. Besides, the call in test [15] was inactive.

As for `CN(C)/N=N/c1nc[nH]c1C(N)=O`, the Potency result in test [1], in test [2], in test [3], in [4], in test [5] and in test [6] was “inactive” throughout. The Potency result in [8], in test [9], in test [10], in test [19], in [11] and in [12] was “inactive” throughout. The Potency entry in test [13], in [14], in test [16], in test [17] and in test [18] was “inactive” each time. The outcome in test [15] was inactive.

Consider `CCc1cccc2c3c([nH]c12)C(CC)(CC(=O)O)OCC3` (stereo not drawn), for which the Potency result in test [1], in test [2], in [3], in test [4], in [5] and in test [6] was “inactive” in each case. Also, the Potency result in [7], in test [8], in test [9], in test [10], in [11] and in [20] was “inactive” in each case. The Potency result in [12], in [13], in [14], in test [16] and in test [18] was “inactive” in each case. Further, the result in test [15] was inactive.

As for `O=C(O)CCCCCCCCCCCC(=O)O`, the Potency result in test [1], in test [2], in test [3], in test [4], in [5] and in [6] was “inactive” in each case. In addition, the Potency entry in test [8], in [9], in [10], in test [19], in test [11] and in test [16] was “inactive” each time. For the same compound, the Potency entry in test [17] and in [18] was “inactive” in each case. In addition, the Potency in test [14] is 30.1 µM (active) and 27.3 µM (active). Further, the compound was classed as inactive in [15].
